Experiment [1] is described as follows: CCTE_Deisenroth_AIME_384WELL_CTox_Active: Cytotoxicity Assessment (CTOX) in CCTE's 384-well Estrogen Receptor Transactivation Assay with AIME metabolic competence (metabolism positive), Deisenroth Lab (AID 2284037; active means hit-call score of the fitted dose curve at least 0.9, where 1 is the maximum;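 further: chemicals first conditioned 2 h by alginate-bound induced rat liver S9 before cells; activity means signal loss indicating cell death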). Put shortly:
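Chemicals pre-incubated 2 hours with alginate-immobilised phenobarbital/beta-naphthoflavone-induced male Sprague Dawley rat liver S9, then conditioned medium applied 24 hour to VM7Luc4E2 cells. Viability by fluorogenic protease substrate; 10-point series 0.002 - 200 uM.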

Experiment [2] has as its target Estrogen receptor (Homo sapiens) (UniProt P03372). Put plainly: CCTE_Deisenroth_AIME_384WELL_LUC_Inactive: CCTE's 384-well Estrogen Receptor Transactivation Assay without AIME metabolic competence (ERTA luciferase; metabolism negative), Deisenroth Lab (AID 2284038; active means hit-call score of the fitted dose curve at least 0.9, where 1 is the maximum;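 further: VM7Luc4E2 breast cells given medium preincubated 2 h with S9-free microspheres; hits raise estrogen receptor luciferase signal so potencies reflect agonists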). The essentials: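 VM7Luc4E2 ER transactivation, luciferase bioluminescence after 24 h, using medium pre-incubated 2 h with S9-free alginate microspheres. Concentrations 0.002–200 uM; gain of signal fitted relative to 17beta-estradiol.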

Experiment [3] is described as follows: CCTE_Deisenroth_AIME_384WELL_CTox_Inactive: Cytotoxicity Assessment (CTOX) in CCTE's 384-well Estrogen Receptor Transactivation Assay without AIME metabolic competence (metabolism negative), Deisenroth Lab (AID 2284039; active means hit-call score of the fitted dose curve at least 0.9, where 1 is the maximum;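 further: cell viability via live-cell protease substrate cleaved to fluorescent probe; cells exposed 24 h to medium preincubated 2 h with alginate-water beads without S9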). The essentials:
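Metabolism-negative arm: chemicals (10-point, 0.002 - 200 uM) preincubated 2 h with alginate-water lids, medium moved onto VM7Luc4E2 cells for 24 h. Fluorescent live-cell protease readout; bidirectional curve fit.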

Experiment [4] deals with Estrogen receptor (Homo sapiens) (UniProt P03372). The experiment can be described thus: CCTE_Deisenroth_AIME_384WELL_LUC_Shift: CCTE's 384-well Estrogen Receptor Transactivation Assay with AIME metabolic competence data shift (ERTA luciferase; difference in metabolism positive and negative), Deisenroth Lab (AID 2284041).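 Further: shift is response with S9 minus without S9 so positive means metabolism raised ER signal.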 The essentials:
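Chemicals (0.002–200 uM, 10 points) pre-incubated 2 h with alginate-encapsulated induced male Sprague Dawley rat liver S9 or S9-free, then medium applied 24 h to VM7Luc4E2 cells; luciferase. Endpoint is per-concentration difference, S9-positive minus negative.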

The nature of experiment [5]: CCTE_Shafer_MEA_dev_active_electrodes_number: CCTE's Neural Network Formation Assay for Number of Active Electrodes, Shafer Lab (AID 2284040; active means hit-call score of the fitted dose curve at least 0.9, where 1 is the maximum;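 on AC50: potency for loss of active electrodes versus DMSO so lower counts are hits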). The essentials:
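Counts electrodes per well firing at least 5 spikes/min, recorded on days 5, 7, 9 and 12 in rat cortical cultures dosed continuously from plating (treatment refreshed DIV 5, 9). Value is the area under the curve over recordings, fitted downward relative to DMSO.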

Experiment [6] is described as follows: CCTE_Shafer_MEA_dev_burst_rate: CCTE's Neural Network Formation Assay for Burst Rate, Shafer Lab (AID 2284042). Put shortly: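 Cells plated, treated day 0; recorded DIV 5, 7, 9, 12; fed and re-treated DIV 5, 9. Endpoint: bursts per recording time, active-electrode well mean, trapezoidal AUC, fitted in decreasing direction against DMSO baseline.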
A short description of experiment [7]: CCTE_Shafer_MEA_dev_bursting_electrodes_number: CCTE's Neural Network Formation Assay for Number of Bursting Electrodes, Shafer Lab (AID 2284043; active means hit-call score of the fitted dose curve at least 0.9, where 1 is the maximum). Put shortly:
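Rat cortical primary neurons, 48-well MEA, 16 electrodes/well; dosing DIV 0–12, re-dosed with full media change DIV 5, 9. Recordings DIV 5/7/9/12, AxIS adaptive spike detector; bursting electrode = ≥1 burst/2 min. AUC across days; loss of signal vs DMSO.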

A short description of experiment [8]: CCTE_Shafer_MEA_dev_per_burst_interspike_interval: CCTE's Neural Network Formation Assay for Burst Interspike Interval, Shafer Lab (AID 2284044). Put shortly: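 Readout is the average time between spikes inside single-electrode bursts, taken as a well mean across bursting electrodes. Cortical neurons from rat developed networks on MEA plates under continuous 12-day exposure; recordings on days 5, 7, 9 and 12 were integrated by trapezoidal AUC.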

Experiment [9] is described as follows: CCTE_Shafer_MEA_dev_burst_duration_mean: CCTE's Neural Network Formation Assay for Mean Burst Duration, Shafer Lab (AID 2284045). Put shortly: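 Rat cortical cultures, 1.5 x 10^5 cells/well with laminin drop; continuous dosing days 0–12, media plus treatment refreshed DIV 5, 9. AxIS adaptive spike detection; mean single-electrode burst duration, AUC over four recordings, negative direction vs DMSO.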

Experiment [10] can be described thus: CCTE_Shafer_MEA_dev_inter_network_spike_interval_mean: CCTE's Neural Network Formation Assay for Mean Inter-network Spike Interval, Shafer Lab (AID 2284047). The essentials:
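Rat cortical cultures, 1.5 x 10^5 cells/well on 48-well MEA plates; continuous exposure days 0–12, medium and compound refreshed DIV 5, 9. Mean time between consecutive network-spike peaks; AUC across DIV 5/7/9/12; DMSO baseline, negative fitting direction.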

Experiment [11] can be described thus: CCTE_Shafer_MEA_dev_network_spike_number: CCTE's Neural Network Formation Assay for Number of Network Spikes, Shafer Lab (AID 2284048). Put shortly:
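Rat cortical primary cultures on 48-well MEA (16 electrodes/well); continuous exposure DIV 0–12, full medium and treatment exchange DIV 5, 9. Readout: network spike count, AxIS adaptive detection, recordings DIV 5/7/9/12 collapsed to AUC; loss-of-signal fit, DMSO baseline.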

Experiment [12] in a line: CCTE_Shafer_MEA_dev_network_spike_peak: CCTE's Neural Network Formation Assay for Mean Number of Electrodes in Network Spike, Shafer Lab (AID 2284049).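 On AC50: fitted for loss of signal meaning fewer electrodes in network spikes than DMSO.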 Put shortly: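 Network-spike peak electrode count from recordings on days 5, 7, 9 and 12 was combined as trapezoidal area under the curve. Rat cortical cultures were treated continuously from plating, with compound renewed at each feed (DIV 5, 9); fits versus DMSO.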

The nature of experiment [13]: CCTE_Shafer_MEA_dev_spike_duration_mean: CCTE's Neural Network Formation Assay for Mean Spike Duration, Shafer Lab (AID 2284051).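 Further: mean network spike duration pooled as area under curve over DIV 5 to 12 recordings.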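 On AC50: potency for a decrease in mean network spike duration versus DMSO.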 The essentials:
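Readout is the average length of network spikes, clustered firing across electrodes, summed over DIV 5, 7, 9 and 12 as area under the curve. Neurons from rat cortex developed networks on MEA plates under continuous 12-day exposure.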

A short description of experiment [14]: CCTE_Shafer_MEA_dev_network_spike_duration_std: CCTE's Neural Network Formation Assay for Standard Deviation of Network Spike Duration, Shafer Lab (AID 2284052).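 Further: area under curve of spike duration SD across recording days 5 to 12; hits are decreases in network spike duration SD versus DMSO vehicle.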 The essentials:
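Read-out is the trapezoidal area-under-the-curve across recordings made on days 5, 7, 9 and 12, fitted in the negative direction against DMSO baseline. Neurons were primary rat cortical cells treated from day 0, with treatment renewed at each feed.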

Experiment [15] can be described thus: CCTE_Shafer_MEA_dev_per_network_spike_spike_number_mean: CCTE's Neural Network Formation Assay for Mean Number of Spikes in a Network Spike, Shafer Lab (AID 2284053).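 On AC50: fitted as decrease in spikes per network spike relative to DMSO.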 The essentials:
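Continuous twelve-day exposure of developing rat cortical networks grown over 16 microelectrodes per well; spontaneous firing is captured at four time points, and the per-network-spike spike number is integrated over development by trapezoidal AUC.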

Experiment [16] in a line: CCTE_Shafer_MEA_dev_per_network_spike_spike_percent: CCTE's Neural Network Formation Assay for Percent of Spikes in a Network Spike, Shafer Lab (AID 2284054). Put shortly:
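Read-out: percent of spikes falling in a 0.05 s window at network-spike peak, from spontaneous MEA recordings on days 5, 7, 9 and 12; trapezoidal AUC; loss of signal versus DMSO. Rat cortical cultures, compound present throughout.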

The nature of experiment [17]: CCTE_Shafer_MEA_dev_LDH: CCTE's Lactate Dehydrogenase Assay for Cytotoxicity in the Neural Network Formation Assay, Shafer Lab (AID 2284068; active means hit-call score of the fitted dose curve at least 0.9, where 1 is the maximum;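 further: exposure for twelve days from plating with re-dosing on DIV 5 and 9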). Put shortly:
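Cytotoxicity companion to network-formation recordings: rat cortical neurons received compound over 12 days of development, re-dosed at DIV 5 and 9 feeds. Viability was inferred from LDH enzyme activity relative to DMSO.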

Experiment [18] has as its system DIO2 (gene 1734). The experiment can be described thus: CCTE_GLTED_hDIO2: CCTE's human Deiodinase 2 (DIO2) Inhibition Assay, Great Lakes Toxicology and Ecology Division (GLTED) Lab (AID 2284050; active means hit-call score of the fitted dose curve at least 0.9, where 1 is the maximum). Put shortly: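 Iodide released by human deiodinase 2 over 3 h with test chemical, measured spectrophotometrically via Sandell-Kolthoff cerium/arsenic reaction. Run n=3; inhibition referenced to DMSO.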

Experiment [19] relates to DIO3 (gene 1735). The experiment can be described thus: CCTE_GLTED_hDIO3: CCTE's human Deiodinase 3 (DIO3) Inhibition Assay, Great Lakes Toxicology and Ecology Division (GLTED) Lab (AID 2284055; active means hit-call score of the fitted dose curve at least 0.9, where 1 is the maximum;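 further: potency is for inhibition seen as loss of released iodide signal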). Put shortly: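 Inhibition is read as reduced iodide release, measured spectrophotometrically by the Sandell-Kolthoff cerium/arsenic reaction. Adenovirus-expressed human DIO3 enzyme is exposed to chemical for 3 h, n=3 plates. Iodinated chemicals, nitrite, iron or thiocyanate may interfere.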

Experiment [20] is described as follows: CCTE_Shafer_MEA_acute_AB: CCTE's Alamar Blue Assay for Cytotoxicity in the Neural Acute Assay, Shafer Lab (AID 2284069; active means hit-call score of the fitted dose curve at least 0.9, where 1 is the maximum;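 further: active compounds lower the viability signal compared with DMSO wells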). Put shortly:
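Metabolic activity in chemically exposed rat cortical neurons (MEA cultures, day 13/15 post-plating) measured via CellTiter Blue resazurin reduction, 544/590 nm fluorescence; fitted relative to DMSO, with signal loss indicating reduced viability.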
A general note: Alamar Blue is a resazurin reagent that responds to reducing activity.

Results filed as inconclusive are left out. Active and inactive are the calls of the source. How the source made its calls, unless noted: active means hit-call score of the fitted dose curve at least 0.9, where 1 is the maximum; inactive means score below 0.9.

Chain of Estrogen receptor (Homo sapiens) (P03372 whole entry, looked up): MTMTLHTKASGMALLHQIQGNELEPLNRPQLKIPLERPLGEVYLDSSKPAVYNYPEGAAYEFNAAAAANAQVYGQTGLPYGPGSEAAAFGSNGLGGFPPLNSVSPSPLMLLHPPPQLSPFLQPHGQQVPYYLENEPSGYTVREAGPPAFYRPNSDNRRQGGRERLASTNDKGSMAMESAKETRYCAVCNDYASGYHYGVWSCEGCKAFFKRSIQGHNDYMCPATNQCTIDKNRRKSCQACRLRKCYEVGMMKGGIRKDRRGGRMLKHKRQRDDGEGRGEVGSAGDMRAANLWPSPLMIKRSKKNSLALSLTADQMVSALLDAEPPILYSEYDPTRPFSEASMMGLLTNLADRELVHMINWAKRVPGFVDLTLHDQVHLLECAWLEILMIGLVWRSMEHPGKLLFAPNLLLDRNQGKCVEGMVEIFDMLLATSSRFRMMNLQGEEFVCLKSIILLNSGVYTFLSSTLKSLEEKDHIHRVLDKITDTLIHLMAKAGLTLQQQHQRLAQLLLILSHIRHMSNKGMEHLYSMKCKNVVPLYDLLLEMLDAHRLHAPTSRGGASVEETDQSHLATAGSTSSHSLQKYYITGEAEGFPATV

`CC(=O)CCC(C)C`: the call in experiment [1], in experiment [2], in experiment [3] and in experiment [4] was inactive.

As to `O=S(=O)(O)CCC(F)(F)C(F)(F)C(F)(F)C(F)(F)F`, the compound was called inactive in [5], in experiment [6], in experiment [7], in experiment [8], in experiment [9] and in experiment [10]. Also, the outcome in experiment [11], in experiment [12], in [13], in experiment [14], in [15] and in [16] was inactive. Further, the result in [17] was inactive.

Regarding `CCOC(OCC)OCC`, the result in [1], in experiment [2] and in [4] was inactive.

What is called AC50 is the midpoint of the concentration-response curve, whichever way the signal moves. For `C=CC(=O)OCC(F)(F)C(F)(F)C(F)(F)C(F)(F)C(F)(F)C(F)(F)C(F)(F)C(F)F`, the AC50 in [18] is 10.3 µM (active).

As to `N#Cc1ccccc1O`, the compound was called inactive in [1], in experiment [2], in [3] and in [4].

For the compound `CCCCCCCC/C=C\CCCCCCCC(=O)OCC(O)CO` (stereo not given), the compound was called inactive in experiment [2], in [3] and in experiment [4]. In addition, the AC50 was 38.5 µM (active) in [18] and 21.3 µM (active) in experiment [19].

As to `C=CC(=O)OCCC(F)(F)C(F)(F)C(F)(F)C(F)(F)F`, the compound was classed as inactive in experiment [5], in experiment [6], in experiment [7], in [8], in experiment [9] and in experiment [10]. The result in [11] and in experiment [14] was inactive. The AC50 is 23.5 µM (active) in experiment [12]; 31.5 µM (active) in experiment [18]; 22.7 µM (active) in experiment [13]; 15 µM (active) in experiment [15]; 8.58 µM (active) in experiment [16]; 51.8 µM (active) in experiment [19]. In [17], the AC50 was 15 µM (active).

For the compound `CCN=C1C=CC(=C(c2ccc(N(CC)CC)cc2)c2ccc(N(CC)CC)cc2)c2ccccc21`, the AC50 in [1] was 59.1 µM (active); in [3], 57.3 µM (active); in [18], 42 µM (active); in experiment [19], 8.42 µM (active); in experiment [20], 6.86 µM (active). The outcome in experiment [4] was inactive.

Turning to `CCCCCCCCn1sc(Cl)c(Cl)c1=O`, the AC50 in experiment [18] is 26 µM (active); in [19] it was 7.82 µM (active).

`NC(=O)C(F)(F)C(F)(F)C(F)(F)F`: the call in experiment [6], in [8], in [9], in [10], in experiment [11] and in experiment [12] was inactive. In addition, the outcome in experiment [13], in experiment [14], in experiment [15], in experiment [16] and in experiment [17] was inactive.

For `O=S(=O)(Cl)C(F)(F)C(F)(F)C(F)(F)C(F)(F)C(F)(F)C(F)(F)C(F)(F)C(F)(F)F`, in experiment [18], the AC50 was 66 µM (active).

`Cc1ccc(O)c(-n2nc3ccccc3n2)c1`: in experiment [2], the AC50 is 38.2 µM (active). Further, the result in experiment [4] was inactive.

With `OCC(F)(F)C(F)(F)C(F)(F)C(F)(F)C(F)(F)C(F)(F)CO`, the AC50 in experiment [5] is 0.65 µM (active). The result in [6], in experiment [7], in experiment [8], in experiment [9], in [10] and in experiment [11] was inactive. The outcome in experiment [12], in experiment [13], in [14], in experiment [15], in experiment [16] and in [17] was inactive.

The values are drawn from PubChem BioAssay (EPA / NIEHS).
